IDE exosite inh – exo-site inhibitors of human IDE, primary screen, biochemical, fluorescence anisotropy, probe displacement; AID 1259349, 2017; z-score at 20 µM; hit rate 6.3% among 17,000; Insulin-degrading enzyme (Homo sapiens), P14735; purified IDE, FL-6b probe fluorescence polarization; stronger effect = lower value;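 active = z-score of -3 or lower, meaning strong loss of probe binding signal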;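 note: His-tagged human IDE residues 42-1019 made in E. coli with 30 nM FL-6b probe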
The depositor's hits bear a star. The full list was thinned out, with hits kept by preference.

How did COc1ccc(C#Cc2ccc([C@@H]3[C@@H](CO)N4C(=O)CN(C(=O)c5cccnc5)C[C@H]34)cc2)cc1 do in these assays?
IDE exosite inh: 0.11

How did O=C1N[C@H](Cc2ccccc2)COCc2cnnn2CC[C@@H]1Cc1ccc(-c2ccccc2)cc1 do in these assays?
IDE exosite inh: 1.2

Results for CN(C)C(=O)c1cccc(-c2ccc(C3[C@H]4CNC[C@@H]3N4CC3CCCCC3)cc2)c1 (stereo not given in full) ?
IDE exosite inh: 4

How did O=S(=O)(c1ccccc1F)N1CCCCN2[C@@H](CO)[C@@H](c3ccc(-c4ccccc4)cc3)[C@@H]2C1 do in these assays?
IDE exosite inh: 0.014

What do the screens show for `COCC(=O)N1CCCCN2[C@H](C1)[C@@H](c1ccc(C#Cc3cccnc3)cc1)[C@@H]2CO`?
IDE exosite inh: -0.14

How did CNC[C@H]1OCCCC[C@H](C)Oc2ccc(NS(=O)(=O)c3ccc(F)cc3)cc2C(=O)N([C@@H](C)CO)C[C@H]1C do in these assays?
IDE exosite inh: 0.98

What do the screens show for `C[C@@H]1CN([C@@H](C)CO)C(=O)c2cc(-c3ccc(F)cc3)cnc2O[C@H]1CN(C)S(C)(=O)=O`?
IDE exosite inh: 0.99

Results for Cc1ccccc1-c1ccc([C@H]2[C@@H](CO)N3CCCCN(C(=O)NC4CCCC4)C[C@H]23)cc1 ?
IDE exosite inh: -17*

What do the screens show for `CCN1CC(=O)N2[C@@H](CO)[C@H](c3ccc(-c4ccccc4F)cc3)[C@@H]2C1`?
IDE exosite inh: 0.47

Results for CCC(=O)N1CC(=O)N2[C@H](C1)[C@H](c1ccc(-c3cccnc3)cc1)[C@@H]2CO ?
IDE exosite inh: -0.8

How did COc1ccccc1NC(=O)N1CC(=O)N2[C@H](C1)[C@H](c1ccc(-c3cccc(C)c3)cc1)[C@@H]2CO do in these assays?
IDE exosite inh: -1.8

What do the screens show for `COc1ccccc1C#Cc1ccc([C@H]2[C@H]3CN(CCC(F)(F)F)CCCCN3[C@H]2CO)cc1`?
IDE exosite inh: -7.2*

How did CCCNC(=O)N1CC(=O)N2[C@@H](CO)[C@H](c3ccc(C#Cc4ccccc4)cc3)[C@@H]2C1 do in these assays?
IDE exosite inh: -11*

How did O=C(NC1CCCC1)N1CCCCN2[C@@H](CO)[C@H](c3ccc(-c4ccccc4)cc3)[C@@H]2C1 do in these assays?
IDE exosite inh: -3*

What do the screens show for `Cc1ccc(-c2ccc([C@@H]3[C@@H](CO)N4C(=O)CN(C(=O)CN5CCOCC5)C[C@@H]34)cc2)cc1`?
IDE exosite inh: -1.4

Results for O=C(C1CCOCC1)N1CC(=O)N2[C@@H](CO)[C@@H](c3ccc(-c4ccccc4F)cc3)[C@@H]2C1 ?
IDE exosite inh: -2.4

How did CS(=O)(=O)N1[C@H](CO)[C@H](c2ccccc2)[C@@H]1C#N do in these assays?
IDE exosite inh: 1.6

How did O=C(C1CCCCC1)N1CC(=O)N2[C@H](CO)[C@H](c3ccc(-c4cccnc4)cc3)[C@@H]2C1 do in these assays?
IDE exosite inh: 0.25

What do the screens show for `CCC(=O)N1CC(=O)N2[C@H](C1)[C@H](c1ccc(C3=CCCCC3)cc1)[C@@H]2CO`?
IDE exosite inh: 0.35

Results for CCc1cnc(N2[C@H](C#N)[C@@H](c3ccccc3C3=CCCCC3)[C@@H]2CO)s1 ?
IDE exosite inh: 0.61

What do the screens show for `Cc1cccc(-c2ccc([C@@H]3[C@H]4CN(S(=O)(=O)c5cccs5)CCCCN4[C@H]3CO)cc2)c1`?
IDE exosite inh: 0.55

What do the screens show for `COCC(=O)N1CCCCN2[C@H](CO)[C@@H](c3ccc(C#Cc4cccnc4)cc3)[C@H]2C1`?
IDE exosite inh: 2.7

What do the screens show for `O=C(C[C@@H]1C=C[C@H](NC(=O)Nc2ccccc2F)[C@H](CO)O1)NCc1ccc(-c2ccccc2)cc1`?
IDE exosite inh: 2.3

What do the screens show for `OC[C@H]1[C@@H](c2ccc(-c3ccccc3)cc2)[C@@H]2CN(CCC(F)(F)F)CCCCN12`?
IDE exosite inh: -0.54

What do the screens show for `C[C@@H](O)C#Cc1ccc([C@@H]2[C@@H](CO)N3CCCCN(C(=O)c4ccc5c(c4)OCO5)C[C@@H]23)cc1`?
IDE exosite inh: 1.4

How did CN1C(=O)c2cc(NS(C)(=O)=O)ccc2OC[C@H]2O[C@H](CC(=O)N3CCOCC3)CC[C@@H]21 do in these assays?
IDE exosite inh: -14*

How did COc1ccccc1-c1ccc([C@@H]2[C@H]3CN(C(=O)NC4CCCC4)CCCCN3[C@H]2CO)cc1 do in these assays?
IDE exosite inh: -12*

Results for COc1ccccc1-c1ccccc1[C@@H]1[C@@H](C#N)N(C(=O)C2CCC2)[C@H]1CO ?
IDE exosite inh: 3.9

Results for CC(=O)N1CC(=O)N2[C@H](CO)[C@H](c3ccc(-c4ccc(C#N)cc4)cc3)[C@@H]2C1 ?
IDE exosite inh: 1.4

How did O=C(NC1CCCC1)N1CCCCN2[C@H](CO)[C@H](c3ccc(-c4ccccc4)cc3)[C@@H]2C1 do in these assays?
IDE exosite inh: -0.47

Results for COc1cccc(-c2ccccc2[C@H]2[C@@H](C#N)N(C(=O)c3ccccn3)[C@@H]2CO)c1 ?
IDE exosite inh: -0.39

What do the screens show for `Cc1ccccc1-c1ccc([C@@H]2[C@@H](CO)N3C(=O)CN(C(=O)Cc4ccccn4)C[C@H]23)cc1`?
IDE exosite inh: -5.8*

How did COc1cccc(-c2ccc([C@H]3[C@H](CO)N4CCCCN(S(=O)(=O)c5cn(C)cn5)C[C@@H]34)cc2)c1 do in these assays?
IDE exosite inh: -0.35

What do the screens show for `COCC(=O)N1CCCCN2[C@H](CO)[C@@H](c3ccc(-c4cccc(C)c4)cc3)[C@H]2C1`?
IDE exosite inh: -0.66

How did O=C(C1CC1)N1CC(=O)N2[C@H](C1)[C@@H](c1ccc(C#Cc3cccc(F)c3)cc1)[C@@H]2CO do in these assays?
IDE exosite inh: -2.9

What do the screens show for `O=C(c1cnccn1)N1CC(=O)N2[C@H](CO)[C@@H](c3ccc(C#CCC4CCCC4)cc3)[C@@H]2C1`?
IDE exosite inh: 2.1

What do the screens show for `OC[C@@H]1[C@H](c2ccc(C3=CCCC3)cc2)[C@H]2CN(Cc3cncnc3)CCCCN12`?
IDE exosite inh: 0.59

Results for COc1cccc(C#Cc2ccc([C@@H]3[C@@H](CO)N4C(=O)CN(C(=O)c5ccccc5)C[C@H]34)cc2)c1 ?
IDE exosite inh: 0.1

What do the screens show for `COCC(=O)N1CCCCN2[C@H](CO)[C@@H](c3ccc(C#Cc4ccccc4)cc3)[C@@H]2C1`?
IDE exosite inh: -8.5*

Results for CC(C)[C@@H]1C(=O)NCCC=CC[C@@H](C)Oc2ccccc2C(=O)N1C (mixture of isomers) ?
IDE exosite inh: -0.46

What do the screens show for `CCC(=O)N1CC2(C1)[C@H](c1ccccc1)[C@@H](CO)N2CC1CC1`?
IDE exosite inh: 1.7

How did CN1C(=O)c2cc(NC(=O)Cc3cccs3)ccc2OC[C@H]2O[C@@H](CC(=O)NCC3CCCCC3)CC[C@H]21 do in these assays?
IDE exosite inh: -0.18

Results for Cn1cnc(S(=O)(=O)N2CCCCN3[C@H](CO)[C@@H](c4ccc(-c5ccccc5F)cc4)[C@H]3C2)c1 ?
IDE exosite inh: 2.5

How did N#C[C@H]1[C@@H](c2ccc(C#CC3CC3)cc2)[C@H](CO)N1S(=O)(=O)c1ccccc1 do in these assays?
IDE exosite inh: 2.1

How did COc1cccc(S(=O)(=O)N2CCCCN3[C@H](CO)[C@H](c4ccc(C5=CCCCC5)cc4)[C@H]3C2)c1 do in these assays?
IDE exosite inh: 4.2

Results for O=C(Cc1ccccc1)N1CC(=O)N2[C@H](CO)[C@H](c3ccc(Br)cc3)[C@@H]2C1 ?
IDE exosite inh: -1.5
